Screening data (PubChem)
Not all results are given here.
TGFb inhibitor: inhibitors of TGF-b signaling. HepG2 CAGA-GFP TGF-b/SMAD3 reporter, GFP fluorescence, 18 h; TGF-beta stimulated, 500 pg/mL final. Potency, µM (series often up to 46.1 µM), for inactives: top-dose activity, negative = inhibition, actives largely listed as inhibitors. actives 1.2% (n = 410,000). AID 588855; also: potency is read from the fitted curve at half-maximal effect; % is scaled to controls: 0 for no effect and ±100 for the full control effect; nearly all actives have a fitted effect of over 65% in size
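First, reporter cells (HEPG2 CAGA-GFP) rested 2 h at 37 degrees C. Next, compounds were pinned in and TGF-beta added to 500 pg/mL final. After 18 h, GFP was imaged per cell and summed per well.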
ATXN viability: reduces viability in counter-screen for ATXN expression inhibitors | S2 cells (HEK-293 line with an ATXN2-luciferase reporter) viability, CellTiter-Fluor protease fluorescence, 24 h | Potency, µM (series often up to 56.7 µM), usual class: cytotoxic | actives 0.49% (n = 400,000); also: potency is read from the fitted curve at half-maximal effect; nearly all actives have a fitted effect of over 40% in size
HepG2 tox: kills HepG2 cells in TGF-b inhibitor counter-screen; HepG2 CAGA-GFP viability, ATP luminescence, 18 h; Potency, µM (series often up to 46.1 µM), inactives show top-dose activity change, negative = cytotoxicity, usual class: cytotoxic; actives 0.76% (n = 410,000); AID 588856; also: potency is read from the fitted curve at half-maximal effect
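HepG2 CAGA-GFP cells (1000/well, DMEM with 1% FBS) received compound, then TGF-beta at 500 pg/mL final, and were incubated 18 hours at 37 degrees C. Viability was read by CellTiter-Glo luminescence. Media-only wells were set as complete cell-killing and DMSO as no toxicity.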
ATXN2 expr inh: reduces ATXN2 reporter expression in HEK-293 cells; HEK-293 ATXN2-luciferase reporter, luminescence, 24 h; Potency, µM (top dose mostly 57 µM), for inactives: at the top dose activity change, negative = inhibition, actives largely listed as inhibitors; actives 0.72% (n = 360,000); AID 1745845; also: potency is read from the fitted curve at half-maximal effect; % is scaled to controls: 0 for no effect and ±100 for the full control effect; nearly all actives have a fitted effect of over 55% in size
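qHTS (up to 57 uM final) was run with 24 h compound exposure of reporter cells at 37 °C. Each well was multiplexed: SteadyGlo luminescence measured ATXN2-luciferase expression after a fluorogenic Gly-Phe-AFC viability readout (25 uM final).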
EBOV S4 ratio: blocks Ebola virus entry, screen 4 ratio readout; shares compounds with ATXN2 expr inh; Ebola pseudovirus entry assay, ratio channel; AC50, µM; actives 79% (n = 170); calls by dose curve
EBOV S4 blue: Ebola entry inhibition, blue channel, screen 4. Ebola virus entry assay, blue channel fluorescence ratio; Channel: blue. calls only. 170 tested, under 10 active. shares compounds with ATXN2 expr inh; call rule not given here
EBOV S4 green: Ebola entry inhibition, green channel, screen 4; shares compounds with ATXN2 expr inh; Ebola virus entry reporter assay, green fluorescence channel; Channel: green; calls only; 170 tested, under 10 active; call rule not given here
Numbers without * were called inactive; i = inactive; ? = inconclusive; · = no result given; ! = a repeat was not active; [ ] = dose if it differs, or a comment. Unless noted, calls follow the shape of the dose curve; as a rule, active = well fitted curve in the direction sought with a large enough effect; inconclusive = small, poorly fitted or top-dose-only effect, or another doubt; inactive = no such curve, though single readings can be large; an effect the other way counts as inactive or inconclusive.

SMILES	TGFb inhibitor	ATXN viability	HepG2 tox	ATXN2 expr inh	others
O=C(CN1CCN(C(=O)CNC(=O)c2ccc(-c3ccccc3)cc2)CC1)Nc1ccccc1Cl	-9.4%	?	-25.6%	·
COC(=O)[C@@H](c1ccccc1)C1CCCCN1 (stereo partly drawn)	-1.0%	i	3.3%	1.8%
COc1ccc(-c2c(C)c3cc(OC(=O)N4CCOCC4)ccc3oc2=O)cc1	-4.3%	·	-25.6%	·
OC(CNCc1ccccc1)c1ccc(Cl)cc1 (stereo not drawn)	1.2%	i	-12.5%	-11.3%
CC(C)Cn1c(=O)oc2ccccc21	?	i	6.2%	7.4%
CCCCC[C@H]1CCCCC[C@H](O)C[C@@H](O)[C@H](O)/C=C/C(=O)O1	·	i	·	-22.7%
Cc1cccc(N2C(=O)NC(=O)/C(=C/c3ccc([N+](=O)[O-])o3)C2=O)c1	0.0%	i	-30.2%	-4.0%
CC(=O)Oc1ccc2c3c1O[C@H]1[C@@H](OC(C)=O)C=C[C@H]4[C@@H](C2)N(C)CC[C@@]341	·	i	·	·
O=C(O)[C@@H](O)[C@H](O)C(=O)O	0.8%	i	-17.1%	-0.7%
CCOc1ccc(NS(=O)(=O)c2ccc(Cl)c(N=Nc3c(O)[nH]c(=S)[nH]c3=O)c2)cc1Br	?	·	-47.5%	·
CC1CCN(C(=O)N2c3ccccc3Sc3ccccc32)CC1	?	i	-20.7%	70.3%
CCCCOP(=O)(OCCCC)C(Nc1ccc(C(=O)OCC)cc1)c1ccncc1 (stereo not drawn)	?	i	-25.0%	-17.1%
NCCCC(O)(P(=O)(O)O)P(=O)(O)O	·	i	·	-0.4%	EBOV S4 ratio=i;EBOV S4 blue=i;EBOV S4 green=i
COc1ccc(CCNc2nccn(-c3ccc(C)c(C)c3)c2=O)cc1OC	?	?	-20.9%	0.0%
COc1ccc(S(=O)(=O)Nc2cc([N+](=O)[O-])ccc2OC)cc1	-24.7%	?	3.4%	-30.8%
CN(C)CCc1c[nH]c2cccc(OP(=O)(O)O)c12	·	i	·	-5.1%[116 µM]
Nc1c(Cl)c(Cl)c(Cl)c(Cl)c1Cl	·	i	·	-7.5%[116 µM]
C[C@H]1CNC(=O)c2c(C(=O)Nc3cccc(Cl)c3)ncn21	-7.9%	i	30.6%	5.1%
CCC(Oc1ccccc1OC)C(=O)Nc1ccc2c(c1)OCCO2 (stereo not drawn)	-1.0%	?	6.4%	-17.0%
O=C1CC(N2CCC(n3c(=O)[nH]c4ccccc43)CC2)C(=O)N1c1ccc(F)cc1 (stereo not drawn)	11.0%	?	-4.1%	-7.5%
COC(=O)[C@H]1[C@H]2C[C@@H]3c4[nH]c5cc(OC)ccc5c4CCN3C[C@H]2C[C@@H](OC(=O)/C=C/c2cc(OC)c(OC)c(OC)c2)[C@@H]1OC	2.8%	?	5.4%	5.3%
CN1CCN(CCOC2c3ccccc3CSc3ccc(Cl)cc32)CC1 (stereo not drawn)	?	?	-45.9%	-26.3%
O=C(NCCc1ccccc1)[C@@H]1CC=C[C@@H]2CCN(Cc3ccc(Cl)c(Cl)c3)C(=O)[C@@H]21	?	·	-18.3%	-7.1%
COC(=O)c1cc(NC(=O)Cn2nc(-c3ccccc3)c3c(c2=O)CCCC3)cc(C(=O)OC)c1	?	i	-12.8%	-5.5%
CC(C)N(CCC(C(N)=O)(c1ccccc1)c1ccccn1)C(C)C (stereo not drawn)	-2.0%	i	3.4%	5.4%
SMILES	TGFb inhibitor	ATXN viability	HepG2 tox	ATXN2 expr inh	others
CC=CC(C)=CC(C)C(=O)CC(O)CC1CC(=O)NC(=O)C1 (stereo not drawn)	-24.8%	?	-0.6%	·
CSc1cccc(NC(=O)C2CCN(C(=O)c3cnn(-c4ccccc4)c3-n3cccc3)CC2)c1	?	?	-20.3%	?
COc1ccc(-c2c3c(nc4sc5c(Cl)nc(C)nc5c24)CCC3)cc1	3.0%	?	1.4%	-32.4%
O=C(O)CSCC(=O)N(Cc1ccccc1)c1nc(-c2ccccc2)c(-c2ccccc2)s1	?	i	-10.5%	-9.9%
c1ccc(CNC2CCCCCCC2)cc1 (tested in a mixture with another compound)	-1.4%	i	-16.4%	-15.6%
COc1cccc2c1C(=O)c1c(O)c3c(c(O)c1C2=O)C[C@@](O)(C(C)=O)C[C@@H]3O[C@H]1C[C@H](N)[C@H](O)[C@H](C)O1	?	?	11.3%	10µM*!	EBOV S4 ratio=2.43µM*;EBOV S4 blue=i;EBOV S4 green=i
CCOc1ccc(S(=O)(=O)Nc2cccc(C(=O)N3CCN(c4ccccn4)CC3)c2)cc1	-12.3%	?	-0.2%	·
Cc1[nH]ccc2c1[nH]c1cc(=O)ccc12	0.0%	i	-41.1%	-20.0%
Cc1ccc(C)c(S(=O)(=O)c2nnn3c2nc(N2CCN(C)CC2)c2sccc23)c1	?	·	-15.9%	·
CCOC(=O)c1cccc(NC(=O)NCc2ccc3c(c2)CCN3C(=O)c2ccccc2)c1	?	i	-13.3%	-0.5%
Cc1ccc([C@@H]2CC(=O)[C@@H]3CN(S(=O)(=O)c4ccccc4C)[C@H](c4ccc(Cl)cc4)C[C@@H]3N2S(=O)(=O)c2ccc(C)cc2)cc1	-1.1%	?	-2.4%	-8.4%
CCCCN1CCS(=O)(=O)N(Cc2ccccc2Br)CC(C(=O)OC)C1 (stereo not drawn)	?	i	0.3%	-9.6%
COc1ccc2c(c1OC)CN1CCc3cc4c(cc3[C@H]1C2)OCO4	?	?	-28.7%	-2.1%
COc1cccc(OC)c1-c1nn2c(-c3n[nH]c4c3CCC4)nnc2s1	?	·	-19.2%	·
CN(C)c1ccc(C(=O)c2ccc(N(C)C)cc2)cc1	2.9%	i	-22.0%	26.8%
COc1cc([N+](=O)[O-])cc([N+](=O)[O-])c1N	3.1%	·	12.4%	·
O=C(C1CCCN(Cc2ccc(Cl)cc2)C1)N1CCCCC1 (stereo not drawn)	0.0%	i	2.0%	-26.4%
CN1CCC2(CC1)c1ccccc1-c1ccccc12	3.0%	i	-8.2%	-23.3%
CCC(C(=O)c1ccccc1)P(=O)(NN)c1ccccc1 (stereo not drawn)	-5.6%	i	-30.8%	-2.4%
CCOC(=O)c1c(C)[nH]c(C)c1S(=O)(=O)NCC(=O)N1CCN(c2cc(Cl)ccc2C)CC1	?	i	-20.9%	?
Cc1cccc(N(CC(=O)NCCSc2ccc(Cl)cc2)S(=O)(=O)c2ccccc2)c1C	?	·	-20.2%	·
Cc1ccc2c(c1)C1C[N+](C)(CC(=O)Nc3ccccc3Cl)CCC1N2C(=O)c1ccccc1Cl (stereo not drawn)	32.4%	?	73.0%	4.9%
CC(CNC1CCCCC1)OC(=O)c1ccccc1 (stereo not drawn)	6.3%	i	5.1%	-1.8%	EBOV S4 ratio=i;EBOV S4 blue=i;EBOV S4 green=i
